From ChEMBL document CHEMBL3433997, “St. Jude Leishmania screening dataset” (2016)

Molecular target: Hexose transporter 1 (Plasmodium falciparum) (UniProt O97467)
Test: ST_JUDE_LEISH: Cytotoxicity at 2uM final concentration against transgenic Leishmania Mexicana promastigotes LmPfHT that are glucose transport deficient and complemented with the Plasmodium falciparum hexose transporter. Activity is measured by DNA content using SYBR green in vitro
Format: functional

Compared with `O=C(NCc1cccc(F)c1)c1ccc(O)c(-c2cc(Cl)cc(Cl)c2)c1`, `O=C(NCC1CCC(C(=O)NC2CCCc3ccccc32)CC1)c1ccc(O)c(-c2ccc(Cl)c(Cl)c2)c1` (stereo not given) is lower in inhibition: 3.75% for the first, 2.81% for the second.

Going from `OCC1CCN(Cc2ccc(-c3cccc(-c4nc5cc(F)ccc5[nH]4)c3)cc2)CC1` to `N#Cc1ccc(N2CCN(Cc3ccc(-c4cccc(-c5nc6ccccc6[nH]5)c4)cc3)CC2)nc1`, the inhibition rises from -1.06% to 1.43%.

Going from `Cc1cc(-c2ccnc(Nc3cccc(C#N)c3)n2)cc(C)c1O` to `COCCNCc1cccc(-c2ccc3nccc(Nc4cc(O)ccc4C)c3c2)c1`, the inhibition falls from 16% to 4.21%.

First: CN1CCN(CCCN(Cc2cccc(-c3cccc(CNCc4ccc5c(c4)OCO5)c3)c2)C(=O)CCC2CCCC2)CC1
Second: O=C(Nc1ccccc1)N(Cc1ccc(-c2cccc(CNCc3ccc4c(c3)OCO4)c2)cc1)C1CCN(Cc2ccccc2)CC1
The inhibition of the first is higher: 12.2% for the first, 0.92% for the second.

First: CN(C)CCCNCc1ccc(-c2ccc(CNCCc3ccccc3)cc2)cc1
Second: O=C(Nc1ccc2ccccc2c1)N(CCCn1ccnc1)Cc1csc(-c2ccc(CNCc3ccccc3)cc2)n1
The inhibition of the first is lower: 0.15% for the first, 0.41% for the second.

First: O=C(NCC1CCN(Cc2cccc(C(F)(F)F)c2)C1)c1cc(-c2cccc(C(F)(F)F)c2)cs1 (stereo not given)
Second: FC(F)(F)c1ccc2[nH]c(-c3cccc(-c4cccc(CNCC5CCCO5)c4)c3)nc2c1 (stereo not given)
The inhibition of the first is lower: 2.69% for the first, 3.63% for the second.

First: CCCCCCCN1CC[C@@H](CCCc2ccnc3ccc(OC)cc23)[C@@H](CCN)C1
Second: CCCCCCCN1CC[C@@H](CCCc2ccnc3ccc(OCCN4CCNCC4)cc23)[C@@H](CC)C1
The inhibition of the first is lower: 2.34% for the first, 4.74% for the second.

Compared with `Clc1ccccc1OCc1ccccn1`, `COc1cccc2c(Nc3ccccc3C)nc(Nc3ccccc3C)nc12` is higher in inhibition: 2.07% for the first, 16.8% for the second.

Compared with `Cc1noc(C)c1-c1cccc(CNCc2ccc(-c3ccc(-c4nc5cccc(C)c5[nH]4)cc3)cc2)c1`, `Cc1ccoc1C(=O)Nc1cccc(-c2cccc(-c3nc4ccccc4[nH]3)c2)c1` is higher in inhibition: 0.15% for the first, 6.56% for the second.

Going from `CCCCCCNC(=O)C(N)CCCC(N)C(=O)NCCCCCC` (stereo not given) to `CCCCCCNC(=O)C1Cc2c([nH]c3ccc(Br)cc23)C2(CCN(CCc3ccccc3)CC2)N1` (stereo not given), the inhibition rises from 5.65% to 10.8%.

Compared with `Nc1c(Cl)cc(C(O)CNCCCCCCOCCC=C2CCOCC2)cc1Cl` (stereo not given), `O=C(C=Cc1ccc(Cl)c(Cl)c1)NCCCCCN1CCC(CCNC(=O)c2ccc3c(c2)OCO3)CC1` is higher in inhibition: 0.32% for the first, 5.12% for the second.

Going from `O=C(NCCN1CCCC1)c1ccc(-c2ccc(-c3nc4ccccc4[nH]3)s2)cc1` to `O=S(=O)(Nc1cc2c(cc1OCCCN1CCCCC1)CCNCC2)c1ccc(-c2ccc(Cl)cc2)cc1`, the inhibition rises from -1.55% to -0.13%.

Compared with `Cc1cc2nc(N/C(N)=N/C(=O)NC3CCCCC3)nc(C)c2cc1C`, `Cc1ccc([N+](=O)[O-])cc1NC(=O)N(CC(O)c1ccccc1)C1CCCCC1` (stereo not given) is lower in inhibition: 3.48% for the first, 2.61% for the second.

Going from `CC(C)NCc1ccc(-c2ccc(CN3CCCC(c4ccccc4)C3)cc2)c(C(=O)NCC2CCCCC2)c1` (stereo not given) to `CCCNCc1ccc(-c2ccc(CN(CCOC)C(=O)/C=C/c3ccccc3C)cc2)nc1`, the inhibition rises from -0.36% to 6.69%.

Compared with `CC1(C)N=C(NC(=O)Nc2ccc([N+](=O)[O-])cc2)N=C(N)N1OCc1cccc2ccccc12`, `COc1cc(C)nc2ccc(NC(=O)Nc3ccc([N+](=O)[O-])cc3C)cc12` is lower in inhibition: 4.36% for the first, 2.99% for the second.

First: Cc1cc(CNCCCCCNCc2cccc([N+](=O)[O-])c2)ccc1O
Second: CC(C)CCNCc1c(O)ccc2ccccc12
The inhibition of the first is higher: 1.39% for the first, -0.86% for the second.

First: O=C(Nc1ccc2c(c1)CCN2C1CCN(Cc2cccc3cc[nH]c23)C1)c1ccco1 (stereo not given)
Second: Cc1c(Cl)cccc1S(=O)(=O)Nc1ccc(CCN2CCC(N)CC2)cc1
The inhibition of the first is higher: -0.85% for the first, -0.88% for the second.

First: CCOc1cc(Br)c(C(C)NC(=O)c2ccccc2)cc1OCC (stereo not given)
Second: CCCC(=O)c1cnc2c(I)cccc2c1Nc1ccccc1C
The inhibition of the first is lower: 0.92% for the first, 4.24% for the second.

First: OC(CN1CCN(c2cccc(Cl)c2)CC1)C(c1ccccc1)c1ccccc1 (stereo not given)
Second: N=c1c(C(=O)NCc2ccccc2)cc2c(=O)n3ccccc3nc2n1CCc1ccccc1
The inhibition of the first is lower: 2.99% for the first, 4.07% for the second.

Going from `Cc1cc(C)cc(OCC(O)CN(CCN2CCOCC2)C(=O)Nc2ccc(Br)cc2)c1` (stereo not given) to `Cc1nc(Nc2ccc(C)c(Cl)c2)c2c(C)noc2n1`, the inhibition falls from 9.85% to 4.91%.
